Measured values: PubChem BioAssay (NCATS)
“And” between values parts separate entries of the source, which are not always exact repeats. Equal values may be shown once. Inconclusive results are not listed. The source made the active and inactive calls. Unless noted, calls come from the whole dose curve; as a rule, active = well fitted curve in either direction with a large enough effect (not every such curve was filed as active); inconclusive = small, poorly fitted or top-dose-only effect, or another doubt; inactive = flat fitted curve, though single readings scatter.

Assays:
[1] = AP1 Signaling Pathway (AID 357); note: % is set by controls: 0 for no effect and ±100 for the full control effect
Summary of the method: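 ME-180 cells with beta-lactamase reporter under AP-1 response element, stimulated with EC50 EGF; compounds tested in titration series, 5 h at 37 °C. CCF4 substrate added 2.5 h at room temperature; 460/530 nm emission ratio gave %activity and AC50.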

[2] = NFAT Signaling Pathway (AID 444); settings: Jurkat NFAT-bla M1, carbachol, beta-lactamase ratio, 5 h;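 note: carbachol stimulus at about its EC50 of 1 µM final; % is set by controls: 0 for no effect and ±100 for the full control effect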
Summary of the method: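 Jurkat cells with NFAT-driven β-lactamase reporter and co-expressed M1 receptor, stimulated with carbachol (final 1 uM, ~EC50), compound titration, 5 h at 37 °C. CCF4 loaded 1 h at RT; 460/530 nm ratio gave %activity and AC50.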

[3] = Stat Signaling Pathway (AID 446);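 note: ME-180 cervical cancer cells given 40 pM IL-6 alongside compound; SIE-controlled beta-lactamase reporter measured as 460/530 nm FRET emission ratio; % is set by controls: 0 for no effect and ±100 for the full control effect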
Summary of the method: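 Normalization used AC90 stimulation (300 pM IL-6) and AC90 inhibition (125 nM pan-JAK inhibitor at 40 pM IL-6). The underlying signal is SIE-driven beta-lactamase in ME-180 cells after 5 h IL-6 exposure with compound.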

[4] = biological target: Cytochrome P450 1A2 (Homo sapiens) (UniProt P05177); test: p450-cyp1a2 (AID 410; calls by dose curve; note: potency is the fitted concentration of half-maximal effect;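 for activity change, negative = inhibition: -100% = full effect of reference inhibitor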)
Sequence of Cytochrome P450 1A2 (Homo sapiens) (P05177 whole entry, looked up): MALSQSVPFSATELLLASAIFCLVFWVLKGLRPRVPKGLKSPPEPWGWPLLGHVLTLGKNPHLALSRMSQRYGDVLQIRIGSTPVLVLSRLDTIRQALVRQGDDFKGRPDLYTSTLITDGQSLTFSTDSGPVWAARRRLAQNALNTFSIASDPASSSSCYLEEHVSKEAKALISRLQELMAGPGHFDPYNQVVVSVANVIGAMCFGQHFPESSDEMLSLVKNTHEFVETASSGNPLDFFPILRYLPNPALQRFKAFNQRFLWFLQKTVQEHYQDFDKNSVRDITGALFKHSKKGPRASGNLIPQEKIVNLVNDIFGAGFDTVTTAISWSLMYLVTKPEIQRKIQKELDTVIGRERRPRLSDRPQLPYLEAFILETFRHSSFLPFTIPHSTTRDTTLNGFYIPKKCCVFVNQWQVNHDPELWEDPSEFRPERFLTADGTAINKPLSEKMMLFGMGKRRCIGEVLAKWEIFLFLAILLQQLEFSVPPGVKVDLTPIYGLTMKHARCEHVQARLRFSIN
Summary of the method: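 Read-out is luminescence from luciferin produced by CYP1A2 demethylation of Luciferin-ME (100uM, at Km). Detection reagent stopped the 60 min NADPH-dependent reaction; signals were normalized to 57 uM furafylline.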

[5] = biological target: Glucocorticoid receptor (Homo sapiens) (UniProt P04150); test: GR-GFP Redistribution (AID 450;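 active = compounds whose dose series gives a full or clear partial fitted curve of increased nuclear translocation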; note: potency is the fitted concentration of half-maximal effect); settings: U2OS GR-GFP nuclear translocation, laser cytometry, 2 h
Sequence of Glucocorticoid receptor (Homo sapiens) (P04150 whole entry, looked up, the tested form may be a part): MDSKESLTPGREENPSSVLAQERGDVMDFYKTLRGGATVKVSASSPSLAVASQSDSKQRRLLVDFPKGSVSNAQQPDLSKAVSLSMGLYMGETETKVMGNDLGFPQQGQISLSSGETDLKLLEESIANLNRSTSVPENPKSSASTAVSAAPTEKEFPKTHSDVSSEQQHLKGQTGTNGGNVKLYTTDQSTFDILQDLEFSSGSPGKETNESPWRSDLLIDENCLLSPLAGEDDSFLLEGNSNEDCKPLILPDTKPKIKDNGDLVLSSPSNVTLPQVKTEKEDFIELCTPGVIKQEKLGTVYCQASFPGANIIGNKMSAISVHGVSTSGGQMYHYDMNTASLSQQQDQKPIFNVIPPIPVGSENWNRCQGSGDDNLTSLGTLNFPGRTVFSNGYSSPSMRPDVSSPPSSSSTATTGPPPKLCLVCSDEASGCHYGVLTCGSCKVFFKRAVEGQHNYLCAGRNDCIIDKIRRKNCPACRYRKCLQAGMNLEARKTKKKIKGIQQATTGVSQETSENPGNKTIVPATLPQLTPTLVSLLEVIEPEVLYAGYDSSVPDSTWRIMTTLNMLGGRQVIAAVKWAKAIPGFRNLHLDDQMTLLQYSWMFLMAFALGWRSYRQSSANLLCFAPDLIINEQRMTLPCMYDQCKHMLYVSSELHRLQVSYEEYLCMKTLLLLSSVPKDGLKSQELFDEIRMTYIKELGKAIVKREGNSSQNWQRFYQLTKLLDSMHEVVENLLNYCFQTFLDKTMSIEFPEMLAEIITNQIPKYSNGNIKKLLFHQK

[6] = biological target: Glucocorticoid receptor (Homo sapiens) (UniProt P04150); test: GR-EFC Redistribution (AID 451; calls by dose curve; note: potency is the fitted concentration of half-maximal effect); settings: CHO-K1 GR-EFC translocation, beta-gal luminescence, 2 h
Summary of the method: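 CHO-K1 cells expressing nuclear EA and GR-ED fragments of b-gal; compounds titrated up to 46 uM final, 2 h at 37 C. GR nuclear translocation read as complemented b-gal luminescence after 1 h RT detection.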

[7] = biological target: Mitogen-activated protein kinase 10 (Mus musculus) (UniProt Q61831); test: JNK3 AlphaScreen Assay (AID 530);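 note: kinase came from lysate of stimulated human HepG2 cells; signal reports phosphorylation of biotinylated GST-cJun 1-79 at Ser73 with 10 µM ATP; % is set by controls: 0 for no effect and ±100 for the full control effect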
Summary of the method: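 HepG2 lysate (IL-1b/TNFa pre-activated) + biotin-GST-cJun 1-79 + anti-pSer73 cJun; cpd titration, 15 min RT; ATP 10 uM start; Tris pH 7.6, MgCl2, DTT, vanadate; beads in EDTA buffer; AlphaScreen.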

[8] = Cell Viability - BJ (AID 421; calls by dose curve;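 note: potency is the fitted concentration of half-maximal effect; cells exposed to compound for 40 hours at 37 °C before readout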); settings: BJ fibroblast viability, qHTS
Summary of the method: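 Normal human BJ foreskin fibroblasts, 1500/well in complete medium, treated 40 hr at 37 °C. Cellular ATP by CellTiter-Glo luminescence; normalized to DMSO and 100 uM tamoxifen, AC50 from Hill fit.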

[9] = Cell Viability - Jurkat (AID 426;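 active = dose-dependent loss of cell ATP signal giving a full or clear fitted curve, ranked by lower potency value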; note: potency is the fitted concentration of half-maximal effect); settings: qHTS
Summary of the method: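 Cytotoxicity was scored as loss of cellular ATP, measured by luciferase-based luminescence, in Jurkat clone E6-1 cells after 40 h compound treatment; tamoxifen and doxorubicin served as positive controls.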

[10] = Cell Viability - Hek293 (AID 427;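 active = compounds whose dose-response curve shows a full or clear partial loss of cell viability, called from curve shape rather than a numeric limit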;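 note: potency is the fitted concentration of half-maximal effect; cells exposed to compound for 40 hours at 37 °C before reading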); settings: qHTS
Summary of the method: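 HEK293 cells in complete medium were exposed to compound for 40 hr at 37 °C, then cellular ATP was read by CellTiter-Glo luminescence. Data were normalized to DMSO (basal) and 100 uM tamoxifen (100% inhibition), and AC50 came from Hill fits.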

[11] = Cell Viability - HepG2 (AID 433; calls by dose curve;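 note: potency is the fitted concentration of half-maximal effect; potency for ATP loss meaning cytotoxicity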); settings: qHTS
Summary of the method: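 Read-out is luciferase-based quantitation of cellular ATP as a measure of viable HepG2 cells after 40 h treatment at 37 °C. Signal decrease is scaled between DMSO-only and 100 uM tamoxifen controls, with AC50 fitted by the Hill equation.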

[12] = Cell Viability - MRC5 (AID 434; calls by dose curve;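 note: potency is the fitted concentration of half-maximal effect; potency reflects cytotoxicity seen as loss of intracellular ATP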); settings: MRC5 lung fibroblast viability, qHTS
Summary of the method: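 ATP luminescence read-out (CellTiter-Glo, 20 min RT) after 40 hr, 37 °C compound exposure of 1500 MRC5 cells/well. Data normalized to DMSO (basal) and 100 uM tamoxifen (100% inhibition); AC50 from standard Hill equation.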

[13] = Cell Viability - SK-N-SH (AID 435; calls by dose curve;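 note: potency is the fitted concentration of half-maximal effect; compound exposure lasted 40 h at 37 °C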); settings: SK-N-SH neuroblastoma cell viability qHTS
Summary of the method: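 Luminescent ATP signal served as the viability read-out after 40 hours of compound treatment of human neuroblastoma SK-N-SH cells. Concentration-response data, scaled between DMSO and 100 uM tamoxifen, gave AC50 values by standard Hill modeling.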

[14] = Cell Viability - N2a (AID 540; active = well fitted curve in the direction sought with a large enough effect; an effect the other way counts as inactive or inconclusive;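 note: plate controls were DMSO alone for no effect and tamoxifen control for full effect; nearly all actives have a fitted effect of over 45% in size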)
Summary of the method: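 In this qHTS cytotoxicity screen, ATP-dependent luciferase luminescence reports viable N2a cells after a 40 hr compound exposure in complete culture medium. Potencies are AC50 values from standard Hill equation fits.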

[15] = Cell Viability - NIH 3T3 (AID 541; active = well fitted curve in the direction sought with a large enough effect; an effect the other way counts as inactive or inconclusive;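 note: plate controls were DMSO alone for no effect and tamoxifen positive control for full effect; nearly all actives have a fitted effect of over 25% in size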)
Summary of the method: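 In this cytotoxicity screen, acute toxicity is scored as an ATP drop measured by CellTiter-Glo in NIH 3T3 fibroblasts following a 40 hr, 37 °C incubation with compound.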

[16] = Cell Viability - HUV-EC-C (AID 542; active = well fitted curve in the direction sought with a large enough effect; an effect the other way counts as inactive or inconclusive; note: % is set by controls: 0 for no effect and ±100 for the full control effect; nearly all actives have a fitted effect of over 35% in size)
Summary of the method: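 Concentration-dependent ATP loss in HUV-EC-C cells is the measure. Exposure lasts 40 hr at 37 °C; luminescence follows CellTiter-Glo addition, and Hill fits give AC50.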

[17] = Cell Viability - H-4-II-E (AID 543; active = well fitted curve in the direction sought with a large enough effect; an effect the other way counts as inactive or inconclusive; note: % is set by controls: 0 for no effect and ±100 for the full control effect; nearly all actives have a fitted effect of over 35% in size)
Summary of the method: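 AC50 from Hill-modelled qHTS concentration-response curves. H-4-II-E rat hepatoma cells in complete medium, 40 hr exposure at 37 °C, viability by CellTiter-Glo ATP luminescence.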

[18] = Cell Viability - SH-SY5Y (AID 544; active = well fitted curve in the direction sought with a large enough effect; an effect the other way counts as inactive or inconclusive;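 note: 0% = DMSO alone and -100% = 100 µM tamoxifen; nearly all actives have a fitted effect of over 55% in size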); settings: SH-SY5Y neuroblastoma cell viability; at 92.2 µM (top of the series)
Summary of the method: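 Quantitative HTS in SH-SY5Y neuroblastoma cells, 40 hr treatment at 37 °C, ATP content by luciferase luminescence; AC50 from Hill fits.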

[19] = Cell Viability - Renal Proximal Tubule (AID 545; active = well fitted curve in the direction sought with a large enough effect; an effect the other way counts as inactive or inconclusive;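 note: 0% = DMSO only and -100% = 100 µM tamoxifen; nearly all actives have a fitted effect of over 40% in size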)
Summary of the method: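 Luminescent ATP signal (CellTiter-Glo) served as the viability read-out after 40 hr compound exposure of freshly isolated rat proximal tubule cells at 37 °C. Concentration-dependent ATP loss was fitted with the Hill equation to give AC50.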

[20] = biological target: Lysosomal acid glucosylceramidase (Homo sapiens) (UniProt P04062); test: Glucocerebrosidase-p2 (AID 348; in the data active = potency below about 10 µM; note: potency is the fitted concentration of half-maximal effect); settings: purified GBA, blue fluorogenic substrate, 40 min
Sequence of Lysosomal acid glucosylceramidase (Homo sapiens) (P04062 whole entry, looked up): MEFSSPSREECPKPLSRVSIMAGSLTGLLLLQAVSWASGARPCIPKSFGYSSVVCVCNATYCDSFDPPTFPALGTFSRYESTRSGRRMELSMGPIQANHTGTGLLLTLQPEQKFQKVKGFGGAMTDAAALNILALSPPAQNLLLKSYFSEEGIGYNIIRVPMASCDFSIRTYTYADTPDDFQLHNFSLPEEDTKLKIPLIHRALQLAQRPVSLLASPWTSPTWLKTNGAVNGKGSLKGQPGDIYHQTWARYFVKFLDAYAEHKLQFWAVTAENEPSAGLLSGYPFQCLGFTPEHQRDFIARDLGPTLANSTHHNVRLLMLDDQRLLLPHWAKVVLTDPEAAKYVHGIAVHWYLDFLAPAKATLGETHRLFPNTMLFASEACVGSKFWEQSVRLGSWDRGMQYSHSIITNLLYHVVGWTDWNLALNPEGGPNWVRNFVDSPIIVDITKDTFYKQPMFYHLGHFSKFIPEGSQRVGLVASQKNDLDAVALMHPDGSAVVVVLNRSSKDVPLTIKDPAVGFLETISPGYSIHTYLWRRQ
Summary of the method: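 Normal human glucocerebrosidase (0.2 nM) with blue fluorogenic substrate (80 uM final) in citrate/phosphate pH 5.9 with 10mM sodium taurocholate, 0.01% tween-20; 40 min RT, NaOH/glycine stop; fluorescence Ex 365/Em 440; AC50 from a titration from 0.6 nM upwards.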

[21] = at 17.2 µM (top of the series) unless noted

CCS(=O)(=O)CCn1c([N+](=O)[O-])cnc1C
inactive: outcome [1] | activity change, negative = inhibition [2, 21] -9.1% and -28.6% | outcome [3]

CCOC(=O)[C@H](CCc1ccccc1)N[C@@H](C)C(=O)N1CCC[C@H]1C(=O)O
inactive: outcome [1] | Potency [4] | activity change, negative = inhibition [2, 21] 0.851% | outcome [3] | Potency [5] > 20.6 µM | Potency [6] > 20.6 µM

Cn1c(=O)c2c(ncn2CCO)n(C)c1=O
inactive: outcome [1] | Potency [4] | activity change, negative = inhibition [2, 21] -0.574% | outcome [3]

C[C@@H]1CCC[C@H](C)N1
inactive: outcome [1] | Potency [4] | activity change, negative = inhibition [2, 21] -5.56% | outcome [3] | Potency [5] > 20.6 µM | Potency [6] > 20.6 µM | outcome [7]

Cc1cccc(Nc2ccccc2C(=O)O)c1C
inactive: outcome [1] | activity change, negative = inhibition [2, 21] -4.97% | outcome [3] | Potency [5] > 20.6 µM | Potency [6] > 20.6 µM
active: Potency [4] 5.01 µM

CN1C(C)(C)CCCC1(C)C
inactive: outcome [1] | activity change, negative = inhibition ([2]; at 17.2 µM (top of the series)) -4.12% | activity change, negative = inhibition ([2]; at 38 µM (top of the series)) 7.41% | outcome [3] | Potency [5] > 46 µM and > 20.6 µM | Potency [6] > 46 µM and > 20.6 µM

CCCCOC(=O)c1ccc(N)cc1
inactive: outcome [1] | Potency [8] > 92 µM | Potency [9] > 92 µM | Potency [10] > 92 µM | Potency [11] > 92 µM | Potency [12] > 92 µM | Potency [13] > 92 µM | activity change, negative = inhibition [2, 21] -8.04% | outcome [3] | Potency [5] > 20.6 µM | Potency [6] > 20.6 µM | outcome [7] | outcome [14] | outcome [15] | outcome [16] | outcome [17] | viability change, negative = cytotoxic [18] -11.2% | outcome [19]

Cc1cc(C)nc(NS(=O)(=O)c2ccc(N)cc2)n1
inactive: outcome [1] | Potency [4] | Potency [8] > 92 µM | Potency [9] > 92 µM | Potency [10] > 92 µM | Potency [11] > 92 µM | Potency [12] > 92 µM | Potency [13] > 92 µM | activity change, negative = inhibition [2, 21] -2.6% | outcome [3] | Potency [5] > 20.6 µM | Potency [6] > 20.6 µM | outcome [14] | outcome [15] | outcome [16] | outcome [17] | viability change, negative = cytotoxic [18] -0.461% | outcome [19]

O=C(O)COC(=O)Cc1ccccc1Nc1c(Cl)cccc1Cl
inactive: outcome [1] | Potency [4] | activity change, negative = inhibition [2, 21] -7.48% | outcome [3] | outcome [7]

CCCCC1(COC(=O)CCC(=O)O)C(=O)N(c2ccccc2)N(c2ccccc2)C1=O
inactive: outcome [1] | activity change, negative = inhibition [2, 21] 11.7% | outcome [3]

Cc1ncc(CO)c(CN)c1O
inactive: Potency [20] > 11.4 µM | outcome [1] | activity change, negative = inhibition [2, 21] -0.448% [at 7.69 µM] | outcome [3]

Cc1c(NC(C)C)c(=O)n(-c2ccccc2)n1C
active: Potency [4] 0.0398 µM
inactive: outcome [1] | activity change, negative = inhibition [2, 21] -8.51% | outcome [3] | Potency [5] > 20.6 µM | Potency [6] > 20.6 µM

CCN(CC)CCc1nc(-c2ccccc2)no1
active: Potency [4] 5.01 µM
inactive: outcome [1] | outcome [3] | Potency [5] > 20.6 µM | Potency [6] > 20.6 µM | outcome [7]

NCc1ccc(S(N)(=O)=O)cc1
inactive: outcome [1] | Potency [4] | activity change, negative = inhibition [2, 21] -1.12% and 9.4% | outcome [3] | outcome [7]

O=C(O)c1ccccc1OP(=O)(O)O
inactive: outcome [1] | Potency [4] | activity change, negative = inhibition [2, 21] -20.2% | outcome [3] | Potency [5] > 20.6 µM | Potency [6] > 20.6 µM

CC(=O)NS(=O)(=O)c1ccc(N)cc1
inactive: outcome [1] | Potency [4] | Potency [8] > 92 µM | Potency [9] > 92 µM | Potency [10] > 92 µM | Potency [11] > 92 µM | Potency [12] > 92 µM | Potency [13] > 92 µM | activity change, negative = inhibition [2, 21] -1.44% and -25.8% | outcome [3] | Potency [5] > 20.6 µM | Potency [6] > 20.6 µM | outcome [14] | outcome [15] | outcome [16] | outcome [17] | viability change, negative = cytotoxic [18] -13.1% | outcome [19]

CC(C)=CCC/C(C)=C/CO
inactive: Potency [20] > 11.4 µM | outcome [1] | activity change, negative = inhibition [2, 21] 4.14% [at 7.69 µM] | Potency [5] > 46 µM | Potency [6] > 9.22 µM | outcome [7]

CC(=O)SC[C@@H](Cc1ccccc1)C(=O)NCC(=O)OCc1ccccc1
active: Potency [4] 2.51 µM
inactive: outcome [1] | activity change, negative = inhibition [2, 21] -12% | outcome [3] | Potency [5] > 20.6 µM | Potency [6] > 20.6 µM

CC[N+](CC)(CC(=O)Nc1c(C)cccc1C)Cc1ccccc1
inactive: outcome [1] | Potency [4] | outcome [3] | outcome [7]
